Data: PubChem BioAssay AID1619 (SRMLSC, 2009)
Hit rate of the full screen: of about 220,000 compounds, about 830 (0.38%) were called active. These entries were drawn from the full list. Results with a measured potency or affinity are listed apart. A number with no mark means an inactive call.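 Rule for the calls: active = compound inhibiting the enzyme by more than half at any dose during confirmatory dose-response retesting; inconclusive = strong single-dose inhibitors picked by rank but not retested; inactive = the rest.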

biological target: Leucine aminopeptidase (Plasmodium falciparum (isolate 3D7)) (UniProt Q8IL11); assay: P. falciparum M17LAP inhibitors, primary screen, biochemical, fluorogenic H-Leu-NHMec substrate, 1536-well (AID 1619); conditions: recombinant M17LAP, H-Leu-NHMec fluorogenic kinetic assay; at 30 µM; active compounds read high;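 note: plate controls were full reaction with DMSO carrier for no effect and no enzyme background for full effect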
Sequence (Q8IL11 whole entry, looked up): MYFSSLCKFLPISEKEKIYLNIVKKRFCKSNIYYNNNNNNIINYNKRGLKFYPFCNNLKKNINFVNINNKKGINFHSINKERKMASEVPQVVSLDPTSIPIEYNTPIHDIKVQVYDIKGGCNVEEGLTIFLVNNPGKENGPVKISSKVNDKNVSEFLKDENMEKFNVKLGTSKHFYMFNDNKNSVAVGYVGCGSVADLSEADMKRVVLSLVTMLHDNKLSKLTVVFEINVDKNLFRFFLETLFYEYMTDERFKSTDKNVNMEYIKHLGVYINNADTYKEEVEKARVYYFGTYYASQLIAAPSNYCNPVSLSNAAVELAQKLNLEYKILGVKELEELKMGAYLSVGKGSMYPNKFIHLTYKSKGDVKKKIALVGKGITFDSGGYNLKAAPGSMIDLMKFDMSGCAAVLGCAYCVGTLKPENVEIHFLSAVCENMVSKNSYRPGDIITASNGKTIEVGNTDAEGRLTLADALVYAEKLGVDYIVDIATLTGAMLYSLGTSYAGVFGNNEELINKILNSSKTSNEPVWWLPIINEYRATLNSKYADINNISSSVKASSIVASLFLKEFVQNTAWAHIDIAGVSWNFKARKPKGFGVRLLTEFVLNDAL

`CCOC(=O)CC(=O)CSc1nc(C)cc(C)c1C#N` was tested. Which inhibition did it give?
Its inhibition is -4.47%.

Which inhibition does the source give for `COc1cc(NC(=O)c2cccc(C)c2)c(OC)cc1NC(=O)CN1CCOCC1` here?
The inhibition was 14.9%.

For `Cc1ccccc1/C=C1\SC(=S)N(/N=C/c2cc([N+](=O)[O-])ccc2O)C1=O`, which inhibition is on record?
The inhibition was 15.5%.

`O=C(O)COc1ccccc1/C=C1\SC(=S)N(c2cccnc2)C1=O` was tested. Which inhibition did it give?
The inhibition was 10.2%.

With `O=C(O)COc1ccccc1/C=C1\SC(=Nc2ccc(F)cc2)N(c2ccc(F)cc2)C1=O` as the molecule, how does the inhibition read?
The inhibition was 2.19%.

How did the inhibition turn out when `CN1C(=O)S/C(=C\c2ccccc2OCc2ccc(C(=O)O)cc2)C1=O` was run?
The inhibition was 5.62%.

How did the inhibition turn out when `Cc1cccc(C2c3[nH]c4ccccc4c3CCN2C(=O)c2cn(C)c3ccccc3c2=O)n1` (stereo not drawn) was run?
The inhibition was 8.5%.

How did the inhibition turn out when `COCCCNC(=S)N/N=C/c1ccccc1O` was run?
The inhibition was 19.4%.

How did the inhibition turn out when `O=C(CSC1=NCCN1)Nc1cccc(C(F)(F)F)c1` was run?
Its inhibition is -6.47%.

How did the inhibition turn out when `Cc1cc(C)nc(SCc2nnc(SCC(=O)Nc3ccc(Cl)c(C(F)(F)F)c3)o2)n1` was run?
The inhibition was 10.2%.

How did the inhibition turn out when `O=C(O)CCCC(=O)Nc1cccc(C(F)(F)F)c1` was run?
The inhibition was 24.8%.

Which inhibition does the source give for `CNCC(=O)Nc1ccc(Cl)c(C(F)(F)F)c1` here?
The inhibition was -1.94%.

`CCc1ccc(NC(=O)CSc2nnc(CC)c(CC)n2)cc1` was tested. Which inhibition did it give?
The inhibition was 29.2%.

For `CCc1nnc(SCC(=O)Nc2ccccc2)nc1CC`, which inhibition is on record?
The inhibition was 21.8%.

For `Cc1cc(C)nc(/N=C(\NC(=O)C(C)(C)C)Nc2ccc(F)cc2)n1`, which inhibition is on record?
Its inhibition is 12.7%.

How did the inhibition turn out when `CN(C)CCNC(=S)Nc1ccc(-c2nc3ccccc3[nH]2)cc1` was run?
Its inhibition is 18.8%.

`COc1ccc(-c2csc3nc(C)nc(N4CCN(c5ccc(C(C)=O)cc5)CC4)c23)cc1OC` was tested. Which inhibition did it give?
Its inhibition is -3.5%.

How did the inhibition turn out when `COCCSc1ccccc1C(=O)N1CCCC(C)C1` (stereo not drawn) was run?
The inhibition was -3.2%.

Which inhibition does the source give for `CC(C)(C)C(=O)Nc1cccc(-c2ncon2)c1` here?
The inhibition was 1.81%.

`NS(=O)(=O)c1ccc(NC(=O)Cn2ncc3c2-c2ccccc2OC3)cc1` was tested. Which inhibition did it give?
Its inhibition is -1.22%.

With `COc1cccc(CNC(=O)Cc2c(C(=O)O)[nH]c3ccccc23)c1` as the molecule, how does the inhibition read?
Its inhibition is 8.02%.

`COc1ccc(OC)c(CNC(=O)Cc2c(C(=O)O)[nH]c3ccccc23)c1` was tested. Which inhibition did it give?
The inhibition was 28.4%.

How did the inhibition turn out when `Cc1ccc(NC(=O)C(=O)NCC2CCCO2)cc1C` (stereo not drawn) was run?
Its inhibition is -1.64%.

`COc1ccc(S(=O)(=O)Nc2nncs2)cc1` was tested. Which inhibition did it give?
The inhibition was 54.3%.

With `COCc1nnc(NS(=O)(=O)c2ccc(C)cc2)s1` as the molecule, how does the inhibition read?
The inhibition was 4.91%.

`Cc1cc(C)c(C#N)c(SCC(=O)Nc2ccccc2C)n1` was tested. Which inhibition did it give?
Its inhibition is -11.6%.

Which inhibition does the source give for `Cc1ccccc1NC(=O)CSc1nc(N)c(C#N)cc1C#N` here?
Its inhibition is -1.94%.

`Cc1nc(SCC(=O)Nc2ccc(F)cc2)c(C#N)c(C)c1CC(=O)c1ccc(Br)cc1` was tested. Which inhibition did it give?
The inhibition was -7.6%.

Which inhibition does the source give for `COc1ccc(-c2cc(C(F)(F)F)c(C#N)c(SCC(=O)Nc3ccccc3C#N)n2)cc1` here?
Its inhibition is -5.46%.

With `Cc1cc(C)c(C#N)c(SCC(=O)Nc2ccccc2C(N)=O)n1` as the molecule, how does the inhibition read?
Its inhibition is -14.1%.

With `Cc1ccc(C)c(NC(=O)CSc2nc(C)cc(C)c2C#N)c1` as the molecule, how does the inhibition read?
Its inhibition is 11.2%.

With `COCc1cc(C)nc(SCC(=O)Nc2ccccc2C)c1C#N` as the molecule, how does the inhibition read?
The inhibition was -1.72%.

How did the inhibition turn out when `Cc1cc(C)c(C#N)c(SCC(=O)Nc2ccc3c(c2)OCO3)n1` was run?
The inhibition was 2.63%.

`O=C(NCCc1c[nH]c2ccccc12)/C(=C/c1cccnc1)NC(=O)c1cccs1` was tested. Which inhibition did it give?
Its inhibition is 7.81%.

How did the inhibition turn out when `Cc1ccc(NC(=O)CCCN2C(=S)NC(C)(C)CC2C)cc1` (stereo not drawn) was run?
Its inhibition is 4.19%.

For `CCCN(c1nc(C)cc(OC)n1)S(=O)(=O)c1ccccc1`, which inhibition is on record?
Its inhibition is -8.31%.

`CCOc1ccc(-c2[nH]nc3c2C(c2cccnc2)C(C#N)=C(N)O3)cc1` (stereo not drawn) was tested. Which inhibition did it give?
The inhibition was 24.6%.

For `N#CC1=C(N)Oc2n[nH]c(-c3cccs3)c2C1c1cccnc1` (stereo not drawn), which inhibition is on record?
The inhibition was 24.1%.

`COc1ccc(-c2[nH]nc3c2C(c2ccsc2)C(C#N)=C(N)O3)cc1` (stereo not drawn) was tested. Which inhibition did it give?
Its inhibition is 72.1%.

For `Cc1cc(-c2[nH]nc3c2C(c2ccc(Cl)cc2)C(C#N)=C(N)O3)c(C)s1` (stereo not drawn), which inhibition is on record?
Its inhibition is 23.3%.

For `N#CC1=C(N)Oc2n[nH]c(-c3ccncc3)c2C1c1ccsc1` (stereo not drawn), which inhibition is on record?
The inhibition was 27.9%.

Which inhibition does the source give for `Cc1cc(-c2[nH]nc3c2C(c2ccsc2)C(C#N)=C(N)O3)c(C)s1` (stereo not drawn) here?
Its inhibition is 45.6%.

How did the inhibition turn out when `Cc1cc(NS(=O)(=O)c2ccc(NC(=O)c3ccc(Br)o3)cc2)nc(C)n1` was run?
The inhibition was 4.58%.

With `N/C(=N\OC(=O)CCC1CCCC1)c1ccccn1` as the molecule, how does the inhibition read?
Its inhibition is 7.09%.

How did the inhibition turn out when `CCOn1c(-n2nc(C)cc2C)nc2ccccc2c1=O` was run?
The inhibition was -1.28%.

`Cc1ccc(-c2noc(CCC(=O)NCC3CCN(Cc4cccc(C)c4)CC3)n2)cc1` was tested. Which inhibition did it give?
The inhibition was -0.25%.

How did the inhibition turn out when `COc1cc(/C=C2/NC(=O)N(Cc3ccccc3F)C2=O)ccc1Oc1ccc([N+](=O)[O-])cn1` was run?
Its inhibition is -10.8%.

`COc1cccc(CN2CCN(C3CCN(c4ccccc4F)CC3)CC2CCO)c1` (stereo not drawn) was tested. Which inhibition did it give?
Its inhibition is 3.43%.

`COc1ccc(NC(=O)CSc2ccccc2)c([N+](=O)[O-])c1` was tested. Which inhibition did it give?
Its inhibition is 13%.

With `CCOc1ccc(NC(=O)Cc2cccc3ccccc23)c([N+](=O)[O-])c1` as the molecule, how does the inhibition read?
The inhibition was 33.7%.

`COc1ccc(NC(=O)CSc2ccccn2)c([N+](=O)[O-])c1` was tested. Which inhibition did it give?
The inhibition was 4.06%.

`CCOc1ccc(NC(=O)COc2ccccc2)c([N+](=O)[O-])c1` was tested. Which inhibition did it give?
The inhibition was 4.93%.

Which inhibition does the source give for `CCOc1ccc(OCC(=O)Nc2ccc(OC)cc2[N+](=O)[O-])cc1` here?
The inhibition was -4.57%.

For `COc1ccc(NC(=O)CSc2nncn2C)c([N+](=O)[O-])c1`, which inhibition is on record?
Its inhibition is 41.3%.

For `CCCc1cc(=O)oc2cc(OCC(=O)Nc3cc(C)on3)ccc12`, which inhibition is on record?
The inhibition was -41.2%.

`CCNS(=O)(=O)c1ccc2c(c1)n(C)c(=O)n2C` was tested. Which inhibition did it give?
The inhibition was 6.77%.

With `[O-]/C(=C(\C(=S)Nc1ccccc1F)[n+]1ccccc1)c1ccc(-c2ccccc2)cc1` as the molecule, how does the inhibition read?
The inhibition was -0.96%.

With `CCc1ccc(N(C(=O)c2snc(C(N)=O)c2N)C(C(=O)NCC2CCCO2)c2cccs2)cc1` (stereo not drawn) as the molecule, how does the inhibition read?
The inhibition was -0.4%.

`Cn1ncc([N+](=O)[O-])c1C(=O)Nc1nc2ccccc2n1CCN1CCCCC1` was tested. Which inhibition did it give?
Its inhibition is 48.4%.

How did the inhibition turn out when `Cc1ccc(NC(=O)COC(=O)Cc2ccsc2)cc1S(=O)(=O)N(C)C` was run?
The inhibition was 3.8%.

`CCOC(=O)c1ccc(NC(=O)Cn2nnc(-c3ccccc3F)n2)cc1` was tested. Which inhibition did it give?
Its inhibition is -13.6%.

Which inhibition does the source give for `CCOC(=O)c1cc(=O)n2nc(-c3ccc(C)cc3)nc2s1` here?
Its inhibition is 10.8%.

`CC(C)Cn1c(N)c(C(=O)COC(=O)c2cc(F)cc(F)c2)c(=O)n(C)c1=O` was tested. Which inhibition did it give?
Its inhibition is 3.99%.

How did the inhibition turn out when `CCOc1ccc(C2/C(=C(\O)c3ccc(OC)c(OC)c3)C(=O)C(=O)N2c2cc(C)on2)cc1OC` (stereo not drawn) was run?
The inhibition was 25.9%.

`CCOc1cccc(-c2cc(C(=O)NN)[nH]n2)c1` was tested. Which inhibition did it give?
Its inhibition is 3.47%.

How did the inhibition turn out when `C=CCn1c(-c2cccc(OCC)c2)n[nH]c1=S` was run?
The inhibition was -4.71%.

With `Cc1ccc(C(=O)NC2CCCCNC2=O)cc1C` (stereo not drawn) as the molecule, how does the inhibition read?
Its inhibition is 4.43%.

Which inhibition does the source give for `Cc1ccc(Cl)cc1NC(=O)N(C)CCO` here?
The inhibition was -0.32%.

For `O=Cc1cn(CC(=O)N2CCOCC2)c2ccccc12`, which inhibition is on record?
Its inhibition is 13.4%.

With `O=C(O)Cn1cc(C(=S)N2CCOCC2)c2ccccc21` as the molecule, how does the inhibition read?
The inhibition was 4.61%.

How did the inhibition turn out when `O=C(Cn1cc(C(=S)N2CCOCC2)c2ccccc21)N1CCOCC1` was run?
Its inhibition is 1.74%.

For `O=C(O)Cn1cc(/C=C2/SC(=O)N(CC(=O)N3CCCCCC3)C2=O)c2ccccc21`, which inhibition is on record?
The inhibition was 36.6%.

With `O=C(NCc1ccccc1C(F)(F)F)C1CC(c2ccc(C(F)(F)F)cc2)=NO1` (stereo not drawn) as the molecule, how does the inhibition read?
Its inhibition is -1.15%.

`Cc1ccc(CNC(=O)c2ccc3c(=O)n4c(-c5ccc(C)cc5)csc4nc3c2)cc1` was tested. Which inhibition did it give?
The inhibition was 4.76%.

With `COC(=O)c1c(C)[nH]c(C(=O)NCc2ccco2)c1C` as the molecule, how does the inhibition read?
The inhibition was -0.45%.

How did the inhibition turn out when `CCC(=O)N(Cc1cc(=O)[nH]c2ccccc12)c1cccc(C)c1` was run?
The inhibition was -6.5%.

For `Cc1ccc(-c2cc3nc(-c4ccccc4)cc(N4CCOCC4)n3n2)cc1`, which inhibition is on record?
Its inhibition is -15.5%.

With `O=c1[nH]c(-c2ccc(Cl)cc2)cs1` as the molecule, how does the inhibition read?
Its inhibition is -0.58%.

With `O=c1cc(-c2ccc(C3CCCCC3)cc2)[nH][nH]1` as the molecule, how does the inhibition read?
The inhibition was 1.14%.

For `CC(C)Cc1ccc(-c2cc(=O)[nH][nH]2)cc1`, which inhibition is on record?
Its inhibition is 3.83%.

For `O=c1cc(-c2ccc(Br)cc2)[nH][nH]1`, which inhibition is on record?
Its inhibition is 6.69%.

For `O=c1c(OC2OC(CO)C(O)C(O)C2O)c(-c2ccc(O)c(O)c2)oc2cc(O)cc(O)c12` (stereo not drawn), which inhibition is on record?
Its inhibition is 31%.

Which inhibition does the source give for `O=c1c(O[C@@H]2O[C@H](CO)[C@H](O)[C@H](O)[C@H]2O)c(-c2ccc(O)c(O)c2)oc2cc(O)cc(O)c12` here?
The inhibition was -6.93%.

Which inhibition does the source give for `O=C(c1ccc(Br)cc1)N(C1=NCCCCS1)c1ccccc1` here?
The inhibition was -5.89%.

How did the inhibition turn out when `CC(Oc1ccc(NC(=O)c2ccco2)cc1)C(=O)N1c2ccccc2CC1C` (stereo not drawn) was run?
Its inhibition is -7.91%.

`CCOC(=O)c1c(N)c2cc([N+](=O)[O-])cnc2n1C` was tested. Which inhibition did it give?
The inhibition was -0.26%.

Which inhibition does the source give for `CCc1nnc(NC(=O)CSc2nnc(-c3ccco3)o2)s1` here?
The inhibition was 4.71%.

`O=C(NCC1CCCO1)c1ccc(NS(=O)(=O)c2ccccc2)cc1` (stereo not drawn) was tested. Which inhibition did it give?
Its inhibition is -3.12%.

Which inhibition does the source give for `O=C(CSc1nnc(-c2ccc(S(=O)(=O)N3CCCC3)cc2)o1)NCC1CCCO1` (stereo not drawn) here?
Its inhibition is -1.86%.

For `COC(=O)CSc1nnc(-c2ccc(NS(=O)(=O)c3ccccc3)cc2)o1`, which inhibition is on record?
Its inhibition is 55.1%.

With `Cc1cc(NC(=O)Nc2ccc(C)c(C)c2)no1` as the molecule, how does the inhibition read?
Its inhibition is 1.89%.

With `O=C1c2cccc3c([N+](=O)[O-])ccc(c23)C(=O)N1CCc1ccccn1` as the molecule, how does the inhibition read?
The inhibition was 3.49%.

For `Cc1cccc(OCCOC(=O)C2CCN(S(=O)(=O)c3cccs3)CC2)c1`, which inhibition is on record?
Its inhibition is -6.82%.
